This is an account of results in article PMC5700166.

Residue numbers refer to the chain shown, from its start.

Holding throughout (experiment): protein-binding microarray (PBM); PBM: ~300 nM protein, 6 mM HEPES pH 7.8, 80 mM KCl, 0.5 mM EDTA, 0.5 mM EGTA, 6% glycerol, 35 ng/ul poly-dIdC, 1% milk, 1 h, room temperature; Ap Aiptasia and Nv Nematostella (sea anemones) / Co Capsaspora / Aq Amphimedon (sponge) / Dm Drosophila / Hu human; RHD is the Rel homology domain; high values mean tight binding
What all share (details): dsDNA, one strand shown

Assay [1] addresses T1, GST-Ap-NF-kB RHD (Exaiptasia pallida (Aiptasia), UniProt A0A913YAJ5 2-422).
T1 sequence: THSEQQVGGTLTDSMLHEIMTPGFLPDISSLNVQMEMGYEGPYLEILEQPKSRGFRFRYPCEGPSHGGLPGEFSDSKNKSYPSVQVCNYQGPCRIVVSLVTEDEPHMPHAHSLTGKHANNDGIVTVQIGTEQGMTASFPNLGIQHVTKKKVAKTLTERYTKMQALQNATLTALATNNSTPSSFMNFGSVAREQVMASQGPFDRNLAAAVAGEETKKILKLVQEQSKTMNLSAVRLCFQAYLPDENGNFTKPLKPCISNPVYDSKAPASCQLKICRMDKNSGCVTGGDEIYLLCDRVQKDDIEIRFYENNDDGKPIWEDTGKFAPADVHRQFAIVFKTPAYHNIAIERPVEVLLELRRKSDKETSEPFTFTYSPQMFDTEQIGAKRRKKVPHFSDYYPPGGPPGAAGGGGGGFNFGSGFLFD

In assay [2] the target is T2, GST-Nv-NF-kB (Cys allele) (Nematostella vectensis, UniProt E5G601 2-411).
T2 sequence: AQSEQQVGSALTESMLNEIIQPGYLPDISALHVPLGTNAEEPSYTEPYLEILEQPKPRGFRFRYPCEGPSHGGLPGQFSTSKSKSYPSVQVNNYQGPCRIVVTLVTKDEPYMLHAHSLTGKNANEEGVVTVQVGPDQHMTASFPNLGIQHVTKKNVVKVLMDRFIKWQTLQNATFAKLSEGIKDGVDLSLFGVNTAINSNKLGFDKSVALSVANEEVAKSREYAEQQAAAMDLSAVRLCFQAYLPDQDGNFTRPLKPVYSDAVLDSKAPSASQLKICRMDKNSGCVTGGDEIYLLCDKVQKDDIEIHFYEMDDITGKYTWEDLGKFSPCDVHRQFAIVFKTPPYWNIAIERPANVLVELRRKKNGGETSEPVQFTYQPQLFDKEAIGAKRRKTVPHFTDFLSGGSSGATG

Assay [3] addresses T3, GST-Nv-NF-kB (Ser allele) (Nematostella vectensis, UniProt A7UNT2 2-411).
T3 sequence: T2 sequence with Q21R, C66S, S207N, E215Q, V217A, E225K, A268E, D399E

In assay [4] the target is T4, GST-Co-NF-kB (Capsaspora owczarzaki, UniProt F1ARL5 200-546).
T4 sequence: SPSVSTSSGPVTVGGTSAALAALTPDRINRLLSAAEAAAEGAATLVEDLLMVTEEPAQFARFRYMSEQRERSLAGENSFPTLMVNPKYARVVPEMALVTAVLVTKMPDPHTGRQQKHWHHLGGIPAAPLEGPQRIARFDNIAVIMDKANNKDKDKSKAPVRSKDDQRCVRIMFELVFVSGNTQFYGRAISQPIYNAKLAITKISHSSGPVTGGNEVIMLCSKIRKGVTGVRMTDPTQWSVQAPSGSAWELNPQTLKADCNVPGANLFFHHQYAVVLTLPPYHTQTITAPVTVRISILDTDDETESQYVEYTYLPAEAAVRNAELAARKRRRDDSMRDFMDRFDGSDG

For assay [5], the target named is T5, GST-Dm-Relish (Drosophila melanogaster, UniProt Q94527 99-473).
T5 sequence: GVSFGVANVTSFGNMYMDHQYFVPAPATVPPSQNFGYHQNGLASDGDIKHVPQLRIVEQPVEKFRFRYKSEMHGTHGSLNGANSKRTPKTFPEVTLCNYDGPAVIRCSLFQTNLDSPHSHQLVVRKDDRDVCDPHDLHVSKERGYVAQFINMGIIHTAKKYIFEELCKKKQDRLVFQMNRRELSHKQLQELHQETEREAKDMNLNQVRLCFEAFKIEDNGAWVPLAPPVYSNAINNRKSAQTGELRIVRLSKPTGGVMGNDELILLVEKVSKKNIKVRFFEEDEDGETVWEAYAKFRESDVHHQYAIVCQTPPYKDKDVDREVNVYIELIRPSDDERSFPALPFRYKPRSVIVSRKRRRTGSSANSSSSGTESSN

In assay [6] the target is T6, GST-Aq-NF-kB (Amphimedon queenslandica, UniProt A9Y5G7 2-389).
T6 sequence: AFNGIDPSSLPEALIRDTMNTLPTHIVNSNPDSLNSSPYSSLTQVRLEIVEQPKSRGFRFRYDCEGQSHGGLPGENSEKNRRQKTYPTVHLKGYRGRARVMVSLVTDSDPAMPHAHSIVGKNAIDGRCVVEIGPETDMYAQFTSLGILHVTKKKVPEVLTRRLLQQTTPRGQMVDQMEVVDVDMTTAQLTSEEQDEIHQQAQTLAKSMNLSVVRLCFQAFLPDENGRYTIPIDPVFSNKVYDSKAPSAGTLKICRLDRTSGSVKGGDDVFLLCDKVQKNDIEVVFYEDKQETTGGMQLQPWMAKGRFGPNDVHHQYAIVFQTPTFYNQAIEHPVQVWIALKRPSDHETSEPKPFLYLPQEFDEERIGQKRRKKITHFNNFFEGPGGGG

Assay [7] has as its target GST-Hu-p50 (Homo sapiens, UniProt P19838 7-356).

GST-Hu-p50, sequence (P19838 7-356): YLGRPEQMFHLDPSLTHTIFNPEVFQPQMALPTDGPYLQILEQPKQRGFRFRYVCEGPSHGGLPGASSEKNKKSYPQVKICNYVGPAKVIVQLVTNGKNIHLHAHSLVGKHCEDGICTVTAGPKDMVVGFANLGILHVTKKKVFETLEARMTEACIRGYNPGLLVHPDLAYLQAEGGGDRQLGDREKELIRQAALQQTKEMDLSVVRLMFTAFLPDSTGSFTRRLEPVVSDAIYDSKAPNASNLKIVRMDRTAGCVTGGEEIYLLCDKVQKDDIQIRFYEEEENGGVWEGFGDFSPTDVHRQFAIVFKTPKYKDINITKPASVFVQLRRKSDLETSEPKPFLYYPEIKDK

For “CCGATTAACATCAGGGGAATTTATGATGTTAATCGGGTCTTGATTCGCTTGACGCTGCTG”, the binding signal in assay [1] came to 9.91 z-score; in assay [2] it was 11.9 z-score; in assay [3], 12.9 z-score; in assay [4], 8.16 z-score; in assay [5], 9.13 z-score; in assay [6], 8.72 z-score. This sequence came in with a binding signal in assay [7] of 7.75 z-score.
Turning to “CCGATTAACATCAGGGTATTTTATGATGTTAATCGGGTCTTGATTCGCTTGACGCTGCTG”, the binding signal is 5.82 z-score in assay [1]; 8.31 z-score in assay [2]; 7.61 z-score in assay [3]; 3.22 z-score in assay [4]; 5.65 z-score in assay [5]; 7.07 z-score in assay [6]. Moreover, the binding signal in assay [7] came to 5.87 z-score.
As for “CCGATTAACATCAGGGAAAGCACTGATGTTAATCGGGTCTTGATTCGCTTGACGCTGCTG”, the binding signal in assay [1] stood at 3.61 z-score; in assay [2], 4.73 z-score; in assay [3], 3.86 z-score; in assay [4], 2.69 z-score; in assay [5] it was 6.76 z-score; in assay [6] it was 6.5 z-score. In assay [7], this sequence showed a binding signal of 3.98 z-score.
Regarding “CCGATTAACATCACCCTCCCCCCTGATGTTAATCGGGTCTTGATTCGCTTGACGCTGCTG”, the binding signal was found to be 4.55 z-score in assay [1]; 4.25 z-score in assay [2]; 4.55 z-score in assay [3]; 6.06 z-score in assay [4]; 3.66 z-score in assay [5]; 3.9 z-score in assay [6]. Further, the binding signal in assay [7] is 4.13 z-score.
Turning to “CCGATTAACATCAACCATTCCCCTGATGTTAATCGGGTCTTGATTCGCTTGACGCTGCTG”, the binding signal in assay [1] was found to be 5.66 z-score; in assay [2], 6.61 z-score; in assay [3], 7.06 z-score; in assay [4], 4.68 z-score; in assay [5] it was 1.96 z-score; in assay [6] it was 4.45 z-score. The same sequence displayed a binding signal in assay [7] of 4.88 z-score.
For “CCGATTAACATCAAATTCCCATGTGATGTTAATCGGGTCTTGATTCGCTTGACGCTGCTG”, the binding signal in assay [1] came to 2.41 z-score; in assay [2] it was 4.08 z-score; in assay [3] it was 4.15 z-score; in assay [4], 1.96 z-score; in assay [5], 3.99 z-score; in assay [6], 2.58 z-score. In addition, in assay [7], the binding signal was 3.09 z-score.
In the case of “CCGATTAACATCAAAAGATCCCCTGATGTTAATCGGGTCTTGATTCGCTTGACGCTGCTG”, the binding signal amounted to 8.32 z-score in assay [1]; 8.42 z-score in assay [2]; 9.3 z-score in assay [3]; 5.39 z-score in assay [4]; 9.75 z-score in assay [5]; 7.5 z-score in assay [6]. Moreover, the binding signal in assay [7] came out at 6.41 z-score.
For “CCGATTAACATCAGGGTAAGTACTGATGTTAATCGGGTCTTGATTCGCTTGACGCTGCTG”, the binding signal in assay [1] is 2.48 z-score; in assay [2], 3.05 z-score; in assay [3], 2.93 z-score; in assay [4], 1.85 z-score; in assay [5] it was 7.08 z-score; in assay [6], 5.82 z-score. In addition, the binding signal in assay [7] is 2.3 z-score.
As to “CCGATTAACATCAAATACTCCCCTGATGTTAATCGGGTCTTGATTCGCTTGACGCTGCTG”, the binding signal stood at 6.1 z-score in assay [1]; 5.48 z-score in assay [2]; 6.09 z-score in assay [3]; 6.89 z-score in assay [4]; 3.34 z-score in assay [5]; 5.29 z-score in assay [6]. The sequence further displayed a binding signal in assay [7] of 4.01 z-score.
For “CCGATTAACATCATGAATTCCCATGATGTTAATCGGGTCTTGATTCGCTTGACGCTGCTG”, the binding signal turned out to be 1.57 z-score in assay [1]; 3.03 z-score in assay [2]; 3.14 z-score in assay [3]; 2.17 z-score in assay [4]; 3.29 z-score in assay [5]; 2.61 z-score in assay [6]. For the same sequence, the binding signal in assay [7] came out at 2.73 z-score.
On to “CCGATTAACATCACGGGGAACTCTGATGTTAATCGGGTCTTGATTCGCTTGACGCTGCTG”, for which the binding signal was determined as 6.71 z-score in assay [1]; 6.61 z-score in assay [2]; 6.85 z-score in assay [3]; 6.94 z-score in assay [4]; 7.12 z-score in assay [5]; 4.95 z-score in assay [6]. In assay [7], the binding signal came out at 4.53 z-score.
Consider “CCGATTAACATCAAATTTCCCCATGATGTTAATCGGGTCTTGATTCGCTTGACGCTGCTG”, for which the binding signal turned out to be 7.86 z-score in assay [1]; 9.05 z-score in assay [2]; 10.8 z-score in assay [3]; 9.42 z-score in assay [4]; 4.87 z-score in assay [5]; 7.31 z-score in assay [6]. Also, the binding signal in assay [7] was determined as 6.68 z-score.
For “CCGATTAACATCAAAAAATCCCCTGATGTTAATCGGGTCTTGATTCGCTTGACGCTGCTG”, the binding signal in assay [1] is 11.7 z-score; in assay [2], 11.9 z-score; in assay [3] it was 13.6 z-score; in assay [4], 6.83 z-score; in assay [5] it was 10.7 z-score; in assay [6] it was 9.56 z-score. The sequence further displayed a binding signal in assay [7] of 8.06 z-score.
